Laboratory results: PubChem BioAssay AID2315 (National Center for Advancing Translational Sciences (NCATS), 2010)
In all, about 290,000 compounds went through this assay and about 27,000 (9.3%) were called active. The sample as a whole holds a higher share of actives than the screen did. A number with no mark means an inactive call. Rule as the data show it: active = inhibition mostly above about 28% (no sharp cut-off); inactive = mostly below about 43%.

Test: A qHTS for Small Molecule Inhibitors of Shiga Toxin; also: 0% is about no effect
Details: Vero cells, Shiga toxin protein synthesis inhibition reporter; at 38.7 µM, stronger effect = higher value

SMILES | inhibition
O=C(O)c1ccc2c(=O)n3c(nc2c1)/C(=C/c1ccc(OC(F)F)cc1OC(F)F)CC3 | 1.37%
O=C(Nc1cccnc1)c1cc(Cl)ccc1Cl | -11.4%
NC(=O)c1sc2nc3c(c(-c4ccccc4)c2c1N)CCC3 | -11.8%
COc1ccc(-c2nc3cc([N+](=O)[O-])ccc3o2)cc1OC | 27.9%
Cc1ccc(C(=O)NC2CCN(C(=O)Nc3ccc(F)cc3)CC2)cc1 | -7.26%
COc1ccc(CSc2nnnn2-c2ccc(O)cc2)cc1F | 19.9%
C=CCCN(C(Cc1ccccc1)C(=O)OC)S(=O)(=O)c1cc(Br)ccc1Br (configuration not stated) | 2.22%
COc1nc(NCc2ccc(Cl)cc2)nc(OC)n1 | 45.3%
COc1ccccc1CNC(=O)C1CCN(S(=O)(=O)c2ccc3c(c2)OCCO3)CC1 | -11.4%
Cc1ccc(C)c(NC(=O)NNC(=O)c2ccc3ccccc3c2O)c1 | -2.25%
CC(C)(C)OC(=O)N/N=C/c1cn(-c2ccccc2)nc1-c1cccnc1 | -2.23%
Cc1ccc(CNC(=O)C(=O)c2cn(CC(=O)N3CCCC3)c3ccccc23)cc1 | 35.1% (active)
O=C(N/N=C/c1c(O)n(C2CC2)c(=S)[nH]c1=O)c1ccccc1Cl | 30.7%
Cc1cccc(NS(=O)(=O)c2cc(Cl)ccc2Cl)n1 | 2.75%
O=C(CCCN1CCc2[nH]c3ccc(F)cc3c2C1)c1ccc(F)cc1 | -5.56%
NC(=O)C1=C[C@H](c2csc3ccccc23)C[C@H](OCc2ccc(CO)cc2)O1 | 24%
CCOc1ccc2nc(C(=O)N3CCCC(C)C3)sc2c1 (configuration not stated) | 129% (active)
O=C(NCCCNC(=O)c1ccccc1Cl)c1cnccn1 | -8.38%
COC(=O)[C@@H]1CCCN1C(=O)c1cc(COc2cccc3cccnc23)on1 | 18.1%
c1ccc(CSc2nnc(-c3ccco3)c(-c3ccco3)n2)cc1 | -7.92%
COc1ccc(C(=O)Nc2ccc(CN3CCOCC3)cc2)cc1 | 80.4% (active)
COc1ccccc1CC(=O)Nc1ccc(F)cc1F | 1.11%
COc1ccc(N=C(C)c2sc3ccccc3c2O)cc1 | 122% (active)
CC(C)CCn1c(=O)c2c(nc3n2CCCN3Cc2ccccc2)n(C)c1=O | -11.9%
COc1ccc2c(c1)N(C)/C(=C1/SC(=S)N(NC(C)=O)C1=O)S2 | 7.78%
O=C(CSc1ccccc1)Nc1ccc(C(=O)Nc2cccc(O)c2)cc1 | 65.7% (active)
COc1ccc(C(C)C)cc1S(=O)(=O)Nc1ncn[nH]1 | -1.36%
